± gives the standard deviation of the averaged measurements. Over roughly 25,000 sequences, “ln(normalized median fluorescence intensity)” has its median near 8.6; the highest 2% begin near 10. This excerpt belongs to a sample that is enriched for the highest values.
Test system: PfAP2-EXP AP2 domain (GST-tagged)
Test: gcPBM binding intensity (ln(normalized median fluorescence intensity)); higher = stronger DNA binding
Outline: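 For binding intensity, the highest Masliner-normalised natural-log median intensity across replicate spots of either probe orientation was taken. Protein bound to the array was stained with Alexa488 anti-GST antibody and scanned at 488 nm. The protein, GST-tagged P. falciparum DNA-binding domains from E. coli at about 25 μg on average, had been applied for 1 h to an Agilent 4 × 180k array of primer-extended double-stranded 36-bp intergenic genomic probes and negative controls.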

Sequence	gcPBM binding intensity (ln)
TTAAATGTTATATATTGTACATATAATATATGTATT [XGTACX_site1492]	8.27 ± 0.19
TTATACACCTTTCATTGTACATATAATTTATATTCT [XGTACX_site8685]	8.95 ± 0.33
TAGAAATAAGAAAAATGTACATATAATATTGAAAGT [XGTACX_site3043]	9.17 ± 0.35
AATATGATATATATATGTACATATATATAATATAAT [XGTACX_site3072]	8.52 ± 0.41
TTTATTTTTTGTGGCACACAGAAGAAACAAGAACAA [CACACA_site1696]	9.12 ± 0.35
ACATGTACAGAAATTTATATATATATATATATATAT [CACACA_negctrl_site1584]	10.3 ± 0.33
TCCTTTTTTTTTTATGCACACACAATTATACATTCC [CACACA_site9287]	9.06 ± 0.4
GCATTGATCAAACATACACACATGGTTAATAAAAAT [CACACA_site2085]	8.72 ± 0.55
GAAAAAAAAAAAAATACACACAAATTGGTATAGAAT [CACACA_site380]	8.53 ± 0.47
GTATGTTTGTTATGCACACAAATGCATCTTATTTCC [CACACA_site2690]	8.96 ± 0.28
CATATGATATTATTTTGTACTTATTACAAATATGAA [XGTACX_site7929]	8.4 ± 0.42
ATATATATATATATATGTACTTATTTATTTATATTA [XGTACX_site4646]	10.3 ± 0.39
AAATTAATATATAAAAGTACCCATATATTTAATATA [XGTACX_site3551]	8.21 ± 0.39
CATATACATACACATACACACATACAGACATACACA [CACACA_site6919]	8.69 ± 0.37
TACATTGTATACATATGTACACATATATATATATAT [XGTACX_site6174]	10.1 ± 0.4
AATATATATATACATACATGCATACATATATATATA [TGCATGCA_site784]	9.8 ± 0.14
TATGTATATATATATATATATATATATATATATATA [TGCATGCA_negctrl_site491]	10.1 ± 0.66
ATATATTTAATATTCACACATAATTATTTTTACTCT [CACACA_site5438]	8.59 ± 0.38
TATATGAAGCTATAGACACACATATAAAAATATAAT [CACACA_site4850]	8.64 ± 0.47
CACAAAAATAGACACACACACATATAAATAAATATA [CACACA_site6598]	8.62 ± 0.47
AAATTGGTTCATCAATGTACATGTAAAATAAATCAA [XGTACX_site4795]	8.88 ± 0.46
ATATATATATATATATGTACATAATTAATAATTAGA [XGTACX_site5672]	10.3 ± 0.25
ATTATTAAAAAGATGTAAATAAATGAATATATGCTT [CACACA_negctrl_site539]	8.47 ± 0.39

Sequence	gcPBM binding intensity (ln)
TAATAAAATGTACACGCATGCAATAGAATATAAAGT [TGCATGCA_site905]	10.3 ± 0.79
AAGAAAAGTAAATATGCATGTAGGGTAGGTTATTTT [TGCATGCA_site46]	8.94 ± 0.23
AAATAATAAATATATCGTACAAATATCATATATAAA [XGTACX_site2771]	8.32 ± 0.38
ATAATGTAGAACTAGAGTACATAAAAAAATAAACAT [XGTACX_site5205]	9.06 ± 0.47
AAAATGTACTTTTTCTAAAGAGTAATGATGCTTGAT [CACACA_negctrl_site1124]	8.52 ± 0.45
TTATTTTTATATTTCACACACATATACTTTTACATA [CACACA_site4097]	8.8 ± 0.47
TAAAAAATAAAAAAAGCACACACATATATATATATA [CACACA_site8567]	10.3 ± 0.25
AATGAATAATTATTTTGTACATAATATTATATTTAT [XGTACX_site5350]	8.34 ± 0.36
AAATGTTATATATAATGTACTTGTAAGAACGTTCCT [XGTACX_site2840]	8.67 ± 0.45
TTTTAAAACAATGAGATTCCTTTCTTTTTTTCTTTT [CACACA_negctrl_site1320]	7.96 ± 0.59
ATTACAAAAAAAAAAAAAAAAAAAAAAAAAAAAAAA [CACACA_negctrl_site448]	7.95 ± 0.33
AATTTCTATTTTGTGAGTACATACTCCTATTATATA [XGTACX_site3210]	8.78 ± 0.26
AAATATAATAACGAACGTACTTATTATAATTTGTAA [XGTACX_site2342]	8.32 ± 0.25
TTAAAAAAATATAATACACACCAAAAATATGCACAT [CACACA_site5209]	8.85 ± 0.35
TTTTTTTTGTGTATTTGTACATAATATATATATATA [XGTACX_site7092]	9.68 ± 0.19
TATTATTTTTTTATTCTATTAAAAAGAAAAAAATGA [CACACA_negctrl_site407]	7.95 ± 0.47
TATATATATTTATGTACACACACACCGATAAATAAA [CACACA_site4404]	8.91 ± 0.48
TATTTCATATGAAGAAGTACTATTAATAATTTCCTT [XGTACX_site6587]	8.3 ± 0.28
ATATATCATGAACCTTGTACGTATATATATATATAT [XGTACX_site239]	10.2 ± 0.23
TAAAAAATAAAATACACACACATATATATATATATA [CACACA_site1323]	10.2 ± 0.64
AATTTTTAGTATATAACATAAAATAAAATAAAATAA [GTGCAC_negctrl_site696]	8.47 ± 0.38
TACATATTTTATAGCACACAAATAATAATATGTAGT [CACACA_site688]	8.68 ± 0.31
AATGTATATATATATATATATATATATATTTATTTA [CACACA_negctrl_site113]	8.43 ± 0.14

Sequence	gcPBM binding intensity (ln)
ATATATATTATAATCTGTACATAAATATATAATAAA [XGTACX_site5425]	8.39 ± 0.33
TACATATTTATATACACACACACACGGATATTTATA [CACACA_site7239]	8.94 ± 0.28
AAGTACATACATAAAACACACACATATATATATATA [CACACA_site8541]	10.2 ± 0.17
TTTCAAAAATGAGTTACACACACACCGATATATATA [CACACA_site5263]	8.79 ± 0.61
TATATATTGCCCTTCACACACACACCCATATATATA [CACACA_site2493]	9.06 ± 0.42
TGTATACGCATATGTACACACATATATATGTATATG [CACACA_site3087]	8.65 ± 0.16
TAAAAAAAAAAAATGTGTACATATTATATATATCTT [XGTACX_site2615]	8.22 ± 0.3
CATTCTACAATAAAAAGTACATATATATATTATATA [XGTACX_site921]	8.43 ± 0.34
TCTGTGTTTTTGGGTACACACAAATAGCTTGTATAT [CACACA_site4002]	8.72 ± 0.19
GTTGCAATTAACACTAGTACATATAAGTAGTTTATT [XGTACX_site2063]	8.72 ± 0.18
AGAGGCCAGCTTTCTCTTCTAAACATGTACAAAAAT [GTGCAC_negctrl_site98]	8.63 ± 0.49
ATATATATATATATATGTACATATATTTTTATTTAT [XGTACX_site3508]	10.3 ± 0.26
TAATTAAGAATATATAGTACATAGTTGAAAAACTTT [XGTACX_site6359]	8.41 ± 0.33
AAATGTACAGGACGCACACACATATTTATATTTATA [CACACA_site7689]	8.55 ± 0.33
ATATATATATATAAATGTACAGGCTTATCTCTTATT [XGTACX_site1828]	10.2 ± 0.12
AAAAAAAAGAAACACACACACATACACATAAATATA [CACACA_site3807]	8.79 ± 0.47
ATAAAAATAAATAAATGTACATATATATATATATAT [XGTACX_site1277]	10.1 ± 0.4
TTTTTTAATTAATTACCTTTGAATGTGTATTAGGAC [GTGCAC_negctrl_site651]	8.49 ± 0.26
TTTATATTTAAATGCATGCACTTTCTATTTTTTTTT [GTGCAC_site9959]	10 ± 0.33
TTTAATAAATAAATAAATAAAATATATTAAAAACCA [CACACA_negctrl_site80]	8.38 ± 0.36
TTTAATTAAAATATATGTACATATATATATATATAT [XGTACX_site4517]	10.4
TATTTAAAACTATACACATGCATTATATAAAGATAT [TGCATGCA_site702]	8.79 ± 0.4
AAGAACAAACAAAATAGTACAATATATATATATATA [XGTACX_site4258]	10 ± 0.28

Sequence	gcPBM binding intensity (ln)
TATATATCGCATAAAACACACAAAAAAAAAATTAAA [CACACA_site7767]	8.35 ± 0.59
ATATATATATATGCATGTACATATATTTGTTATATC [XGTACX_site3197]	9.82 ± 0.45
ATATTAAGAATGTATACATGCATATATATATAGTAC [TGCATGCA_site219]	9.17 ± 0.42
GTTATATATATATATATATATATATATATTTTTTTT [GTGCAC_negctrl_site597]	8.84 ± 0.15
ATAAGATGATGGAACTGTAATATATATATATATATA [CACACA_negctrl_site839]	10 ± 0.5
TACATTTAAAAAAAAACACACATATATATATATATA [CACACA_site2535]	10.3 ± 0.33
CTTTTTTTTTTATGCACACACAATTATACATTCCTT [CACACA_site3877]	9.08 ± 0.37
TTTTATTATATATATTGTACATATATTTTTATTTTT [XGTACX_site1564]	8.62 ± 0.33
AAACAGAAGACATATACACACATACAAAAAAGTGCA [CACACA_site4699]	8.81 ± 0.33
TGTTAATTAAAGGACTGTACACTAATAATTCTATAA [XGTACX_site5195]	8.5 ± 0.34
TTACATATTATACGAAGTACGTACAAATACTTATAT [XGTACX_site8598]	8.6 ± 0.26
ATTAAAATCATATACACACCCATATATATATATATA [CACACA_site5050]	10.1 ± 0.34
TTTAAGATTTTGTAATGTACATATATACATATATAT [XGTACX_site399]	8.45 ± 0.33
ATATATGCATATATATGTACATATATATATATATAT [XGTACX_site7403]	9.93 ± 0.4
ATATTAATATACATATGTACATATATATATATATAT [XGTACX_site7425]	10.2 ± 0.24
TCTTTCTATTTATAATGTACTCAAAATTATTCTATA [XGTACX_site4867]	8.6 ± 0.36
TTATATAAATATAAGGTGCTGGGGTTTATTACATAT [GTGCAC_site9909]	9.03 ± 0.54
AAATGTACAGGACGCACACACATATATATATATATA [CACACA_site3674]	10.4 ± 0.81
TAATAAAAAATATATACACACAAATAAATAAATAAA [CACACA_site4037]	8.75 ± 0.62
AATTATGGGGAAAAGACACACATATATATATATATA [CACACA_site2589]	10.3 ± 0.31
